For 22 molecules, outcome and AC50 results are on record in PubChem BioAssay (EPA / NIEHS).

Calls of active or inactive are those of the source. Rule for the calls: active = hit-call score of the fitted dose curve at least 0.9, where 1 is the maximum; inactive = score below 0.9.

Holding throughout (conditions): mRNA level, 48 h; actives raise or lower the signal
Read-out in assay [1]: 3-Hydroxy-3-Methylglutaryl-CoA Synthase 2 (HMGCS2), HMGCS2 (gene 3158)
The assay is described as follows: LTEA_HepaRG_HMGCS2: Life Technologies and Expression Analysis (LTEA) Assay for 3-Hydroxy-3-Methylglutaryl-CoA Synthase 2 (HMGCS2) using HepaRG (AID 2283504). In short, it runs like this: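 Human HepaRG cells in serum-free induction medium were exposed in duplicate for 48 h to 8-point half-log series from 100 uM top in 0.5% DMSO. HMGCS2 mRNA measured by TaqMan qRT-PCR, normalised to ACTB, GAPDH, POLR2A; bidirectional fit versus DMSO.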

Read-out in a further assay: HGF (gene 3082)
As to the kind of experiment: LTEA_HepaRG_HGF: Life Technologies and Expression Analysis (LTEA) Assay for Hepatocyte Growth Facto (HGF) using HepaRG (AID 2283505). In short, it runs like this: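 Differentiated HepaRG cells in serum-free induction medium exposed 48 h in duplicate, 8 half-log concentrations from 100 uM in 0.5% DMSO. HGF mRNA by qRT-PCR, normalised to ACTB, GAPDH, POLR2A; bidirectional fitting.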

Read-out in assay [2]: Insulin Like Growth Factor 1 (IGF1), IGF1 (gene 3479)
As to the kind of experiment: LTEA_HepaRG_IGF1: Life Technologies and Expression Analysis (LTEA) Assay for Insulin Like Growth Factor 1 (IGF1) using HepaRG (AID 2283506). The gist of the method: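 Endpoint: IGF1 mRNA change by qRT-PCR, housekeeping-normalized, fitted bidirectionally relative to 0.5% DMSO vehicle. Human HepaRG cells were treated 48 h in serum-free induction medium, eight half-log concentrations topping at 100 uM.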

Read-out in assay [3]: Intercellular Adhesion Molecule 1 (ICAM1), ICAM1 (gene 3383)
As to the kind of experiment: LTEA_HepaRG_ICAM1: Life Technologies and Expression Analysis (LTEA) Assay for Intercellular Adhesion Molecule 1 (ICAM1) using HepaRG (AID 2283507). The gist of the method: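 Differentiated human HepaRG cells in serum-free induction medium exposed 48 h in duplicate to 8 half-log concentrations (top 100 uM, 0.5% DMSO). ICAM1 mRNA quantified by TaqMan qRT-PCR, normalized to ACTB, GAPDH and POLR2A; bidirectional fitting versus DMSO.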

Read-out in assay [4]: Insulin-like growth factor-binding protein 1 (IGFBP1), IGFBP1 (gene 3484)
The assay is described as follows: LTEA_HepaRG_IGFBP1: Life Technologies and Expression Analysis (LTEA) Assay for Insulin-like growth factor-binding protein 1 (IGFBP1) using HepaRG (AID 2283508). In short, it runs like this: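 HepaRG cells, plated 48 h then switched to serum-free induction medium, exposed in duplicate for 48 h to 8-point half-log series from 100 uM in 0.5% DMSO. mRNA measured by qRT-PCR, normalized to ACTB/GAPDH/POLR2A; bidirectional fit versus DMSO.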

Read-out in assay [5]: Interleukin 6 (IL6), IL6 (gene 3569)
The assay is described as follows: LTEA_HepaRG_IL6: Life Technologies and Expression Analysis (LTEA) Assay for Interleukin 6 (IL6) using HepaRG (AID 2283509). The gist of the method: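 Changes in IL6 mRNA, up or down relative to 0.5% DMSO controls, were derived from concentration-response curves in human HepaRG cells treated for 48 h at up to 100 uM, with ACTB, GAPDH and POLR2A as normalizers.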

Read-out in assay [6]: Potassium channel subfamily K member 1 (KCNK1), KCNK1 (gene 3775)
The assay is described as follows: LTEA_HepaRG_KCNK1: Life Technologies and Expression Analysis (LTEA) Assay for Potassium channel subfamily K member 1 (KCNK1) using HepaRG (AID 2283511). The gist of the method:
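Human HepaRG cultures receive test chemicals for 48 h in 0.5% DMSO, top concentration 100 uM with half-log dilutions. Induction or suppression of KCNK1 mRNA relative to DMSO is derived by bidirectional fitting of qRT-PCR data.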

Read-out in assay [7]: Keratin 19 (KRT19), KRT19 (gene 3880)
The assay is described as follows: LTEA_HepaRG_KRT19: Life Technologies and Expression Analysis (LTEA) Assay for Keratin 19 (KRT19) using HepaRG (AID 2283512). In short, it runs like this: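 Differentiated HepaRG cells in serum-free induction medium, exposed 48 h in duplicate to 8 half-log concentrations up to 100 uM in 0.5% DMSO. KRT19 mRNA by qRT-PCR, normalized to ACTB, GAPDH, POLR2A; bidirectional fit vs DMSO.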

Read-out in assay [8]: JUN Transcription Factor, JUN (gene 3725)
As to the kind of experiment: LTEA_HepaRG_JUN: Life Technologies and Expression Analysis (LTEA) Assay for JUN Transcription Factor using HepaRG (AID 2283513). The gist of the method:
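Gene-expression endpoint: JUN mRNA (qRT-PCR, normalized to three reference genes) in HepaRG cultures treated 48 h with chemicals, duplicate wells, 100 uM maximum with half-log dilutions; bidirectional fitting relative to 0.5% DMSO.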

Read-out in assay [9]: Interleukin 6 Receptor (IL6R), IL6R (gene 3570)
The assay is described as follows: LTEA_HepaRG_IL6R: Life Technologies and Expression Analysis (LTEA) Assay for Interleukin 6 Receptor (IL6R) using HepaRG (AID 2283510). In short, it runs like this: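 In this HepaRG screen, test chemicals act on cells for 48 h at up to 100 uM (eight half-log points, duplicate wells). IL6R expression is quantified by qRT-PCR after normalization to ACTB, GAPDH and POLR2A, with DMSO as baseline.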

As for `CN(C)C(=O)Nc1ccc(Cl)cc1`, the result (in [1]; with HGF (gene 3082); in assay [2]; in [3]; in [4]; in assay [5]) was inactive. Further, the result in assay [6], in assay [7] and in assay [8] was inactive.
Turning to `CCC(C)c1ccc(O)cc1` (configuration not stated), the result (in assay [1]; in the assay with HGF (gene 3082); in assay [2]; in assay [3]; in assay [4]; in assay [5]) was inactive. The outcome in assay [6], in assay [7] and in [8] was inactive.
What is called AC50 is the concentration at which the activity in the assay is half-maximal. In the case of `COc1cc(C=O)cc2c1[C@H](COC(N)=O)[C@]1(OC(C)=O)ON2C[C@H]2[C@@H]1N2C(C)=O`, the AC50 in [1] is 0.827 µM (active); in assay [2] it was 0.5 µM (active); in assay [3], 1.31 µM (active); in [4], 4.86 µM (active); in [5], 1.52 µM (active); in assay [7], 1.49 µM (active). Besides, the AC50 in assay [8] was 5 µM (active). In addition, the result (in the assay with HGF (gene 3082); in [6]) was inactive.
With `C=CCc1ccc2c(c1)OCO2`, the result (in assay [1]; with HGF (gene 3082); in [2]; in [3]; in assay [4]; in assay [5]) was inactive. The outcome in assay [6], in assay [7] and in assay [8] was inactive.
For the molecule `Clc1ccc(Cl)c(Cl)c1`, the half-maximal activity concentration (AC50) in assay [1] was 50 µM (active). Besides, the molecule was classed as inactive (with HGF (gene 3082); in [2]; in assay [3]; in assay [4]; in assay [5]; in [6]). Also, the molecule was classed as inactive in assay [7] and in assay [8].
Turning to `CC(C)COC(=O)c1ccccc1C(=O)OCC(C)C`, the molecule was classed as inactive (in assay [1]; with HGF (gene 3082); in assay [2]; in assay [3]; in assay [4]; in [5]). Further, the call in [6], in assay [7] and in assay [8] was inactive.
For the molecule `O=C(Nc1ccccc1)c1ccccc1I`, the molecule was classed as inactive (in assay [1]; with HGF (gene 3082); in assay [3]; in assay [5]; in [6]; in [8]). Further, the results for the AC50 in assay [2], in assay [4] and in assay [7] were 19.1 µM (active), 34.8 µM (active) and 22.6 µM (active), respectively.
Regarding `O=C1CCCO1`, in [1], the AC50 was 50 µM (active). Moreover, the molecule was called inactive (in the assay with HGF (gene 3082); in [2]; in assay [3]; in assay [4]; in assay [5]; in assay [6]). Besides, the molecule was classed as inactive in [7] and in assay [8].
Consider `CCNS(=O)(=O)C(F)(F)C(F)(F)C(F)(F)C(F)(F)C(F)(F)C(F)(F)C(F)(F)C(F)(F)F`, for which the molecule was called inactive (in assay [1]; with HGF (gene 3082); in assay [3]; in assay [4]; in assay [5]; in assay [6]). Also, the call in assay [8] was inactive. The AC50 in assay [2] and in [7] was 48.2 µM (active) each time.
With `Nc1cc(Cl)cc(C(=O)O)c1Cl`, the outcome (in assay [1]; with HGF (gene 3082); in assay [2]; in assay [3]; in assay [4]; in [5]) was inactive. Also, the outcome in assay [6], in assay [7] and in assay [8] was inactive.
As for `CCCCCCCCOC(=O)c1ccc(C(=O)OCCCCCCCC)c(C(=O)OCCCCCCCC)c1`, the molecule was classed as inactive (in assay [1]; in the assay with HGF (gene 3082); in [2]; in assay [3]; in assay [5]; in assay [9]). For the same molecule, the molecule was called inactive in assay [6], in assay [7] and in assay [8].
For `CC(C)(O)c1cnn2c(-c3ccc(F)c(-c4c(F)cccc4C#N)c3)cnc2n1`, the AC50 in assay [1] is 13.1 µM (active); in assay [2], 1.35 µM (active). In addition, the call (in the assay with HGF (gene 3082); in assay [3]; in assay [4]; in assay [5]; in assay [6]; in assay [7]) was inactive. Also, the result in assay [8] was inactive.
Take `c1ccc(N=Nc2ccccc2)cc1`: the outcome (in [1]; with HGF (gene 3082); in assay [3]; in [4]; in assay [5]; in assay [6]) was inactive. Also, the molecule was called inactive in assay [7] and in assay [8].
As to `Clc1ccc(C(c2ccc(Cl)cc2)C(Cl)(Cl)Cl)cc1`, the outcome (in [1]; with HGF (gene 3082); in assay [3]; in assay [4]; in assay [5]; in assay [6]) was inactive. Moreover, the call in assay [7] and in [8] was inactive. Further, the AC50 in [2] was 50 µM (active).
Consider `Cn1cc(-c2ccccc2)c(=O)c(-c2cccc(C(F)(F)F)c2)c1`, for which the molecule was classed as inactive (in assay [1]; in the assay with HGF (gene 3082); in assay [2]; in [3]; in assay [5]; in assay [6]). The outcome in assay [7] and in assay [8] was inactive. Further, the AC50 in [4] is 50 µM (active).
On to `[As]#[In]`, for which the call (in assay [1]; with HGF (gene 3082); in assay [2]; in assay [3]; in [4]; in [5]) was inactive. Also, the molecule was classed as inactive in assay [6], in assay [7] and in [8].
Turning to `CN(C)c1ccccc1`, the molecule was called inactive (in assay [1]; in the assay with HGF (gene 3082); in assay [2]; in assay [3]; in assay [4]; in [5]). For the same molecule, the call in [6], in assay [7] and in assay [8] was inactive.
Consider `CCOc1cccc(C2(N3CCN(c4ccccc4)CC3)CCC(C)CC2)c1` (configuration not stated), for which the molecule was classed as inactive (in [1]; with HGF (gene 3082); in assay [2]; in assay [3]; in assay [4]; in assay [5]). Moreover, the result in assay [6], in [7] and in assay [8] was inactive.
As for `CC(C)N(Cc1ccccc1)C(=O)C(C)(C)C`, the call (in assay [1]; with HGF (gene 3082); in [3]; in assay [5]; in [9]; in assay [6]) was inactive. For the same molecule, the outcome in [7] and in [8] was inactive. Further, in [2], the concentration at half-maximal activity (AC50) is 25.6 µM (active).
Regarding `O=C(Oc1ccc(Br)cc1)N1CCN2CCC1CC2`, the molecule was called inactive (in assay [1]; with HGF (gene 3082); in assay [2]; in assay [3]; in [4]; in [5]). Further, the molecule was called inactive in assay [6], in assay [7] and in assay [8].
On to `O=[N+]([O-])c1ccc(Oc2ccc(Cl)cc2Cl)cc1`, for which the call (in assay [1]; in the assay with HGF (gene 3082); in [3]; in assay [5]; in assay [6]; in assay [8]) was inactive. Also, the concentration at half-maximal activity (AC50) in assay [2] was 50 µM (active); in assay [4], 50 µM (active); in [7] it was 41.1 µM (active).
For `Brc1ccc(Oc2ccccc2)cc1`, the outcome (in assay [1]; in the assay with HGF (gene 3082); in assay [2]; in [3]; in assay [4]; in assay [5]) was inactive. The outcome in [6], in assay [7] and in [8] was inactive.
